The text below walks through data of PubChem BioAssay (NCI).

Test in all cases: NCI-60 one-dose screen, 48 h (100 = growth as untreated, 0 = no growth, -100 = all killed)
Conditions in all cases: 10 µM unless noted

Test [1] relates to SR leukemia.
Test [2] relates to RPMI-8226 leukemia.
The subject of test [3] is OVCAR-8 ovarian.
Test [4] concerns OVCAR-5 ovarian.
In test [5] the test system is OVCAR-4 ovarian.
The subject of test [6] is SK-OV-3 ovarian.
The test system of test [7] is IGROV1 ovarian.
The test system of test [8] is OVCAR-3 ovarian.
Test [9] has as its system HS 578T breast.
Test [10] deals with NCI/ADR-RES ovarian.
Test [11] concerns T-47D breast.
Test [12] relates to BT-549 breast.
Test [13] relates to MDA-MB-435 melanoma.
The test system of test [14] is SW-620 colon.
Test [15] relates to MCF7 breast.
Test [16] relates to HCT-116 colon.
For test [17], the system named is HCC-2998 colon.
In test [18] the test system is KM12 colon.

The structures appear in SMILES notation. About 83,000 compounds went through this panel and 20% of them were active in at least one assay; those are over-represented in the sample as a whole.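 Treatment: one concentration, 48 hours, 96-well format. Scoring: percent growth, with anything below 10 considered active.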 Values without a mark were called inactive. The source made the active and inactive calls.

With `CNC(=O)c1cc(Oc2ccc3c(c2)sc2nc(-c4ccc(NC(=O)[C@@H](NC(=O)OC)C(C)C)cc4)cn23)ccn1`, the growth was 66.1% in test [1]; 30.3% in test [2]; 34.9% in [3]; 117% in test [4]; 66.4% in test [5]; 98% in [6]. In addition, the growth in test [7] was 82.2%; in test [8], 63.3%; in test [9], 81.6%; in [10], 65.1%; in [11] it was 8.68% (active); in test [12], 14.2%. The growth in test [13] was 38.5%; in test [14] it was 84.3%; in test [15], 51.6%; in test [16] it was 55%; in test [17], 93.4%; in test [18], 32.8%.

With `CCCCCCCCn1ccc2cc(NC(=O)CN=[N+]=[N-])ccc21`, the growth in test [1] is 100%; in test [2], 99.2%; in test [3], 96.9%; in test [4], 98.2%; in [5] it was 103%; in [6], 111%. Also, the growth in [7] was 87.2%; in test [8], 96%; in test [9], 101%; in test [10] it was 116%; in test [11], 94%; in [12], 86.5%. Moreover, the growth is 108% in test [13]; 101% in test [14]; 91.1% in test [15]; 97.5% in test [16]; 117% in test [17]; 99.4% in [18].

Consider `CN(C)CCCn1c2c(c3cnccc3c1=O)C(=O)c1ccccc1-2`, for which the growth in test [1] is -8.62% (active); in test [2], -13.6% (active); in test [3], -11.3% (active); in test [4], 0.0676% (active); in test [5], -9.31% (active); in test [6], 21.5%. For the same compound, the growth in [7] was 3.55% (active); in test [8], -11.8% (active); in [9], 20.3%; in test [10] it was -17.7% (active); in test [11], -5.32% (active); in test [12], 6.92% (active). Moreover, the growth is 3.83% (active) in test [13]; -6.01% (active) in test [14]; -3.97% (active) in test [15]; -12.6% (active) in [16]; 3.98% (active) in [17]; 3.16% (active) in test [18].

Consider `Cc1c(C(C)(C)O)cn2ncnc(Oc3ccc(NC(=O)Nc4ccc(Cl)c(C(F)(F)F)c4)c(F)c3)c12`, for which the growth in [1] is 8.9% (active); in [2] it was 49.9%; in test [3], 70.7%; in test [4], 134%; in test [5], 37.5%; in test [6], 95.6%. The growth in test [7] was 57.3%; in [8], 47.6%; in [9] it was 80.9%; in test [10], 68%; in test [11] it was 40.6%; in [12], 72.4%. The growth in test [13] is 58%; in test [14], 85%; in test [15] it was 32.4%; in test [16], 38.7%; in test [17], 125%; in test [18], 43.6%.

`COC(=O)/C=C1/SC(=NCc2ccccc2)N(CCc2c[nH]c3ccccc23)C1=O`: the growth is 29.8% in [1]; 52.4% in test [2]; 67.6% in test [3]; 110% in [4]; 78.1% in [5]; 111% in [6]. The growth in [7] was 92.1%; in test [8], 79.1%; in [9], 79.7%; in [10], 80.6%; in [11], 53.5%; in test [12] it was 66.9%. Also, the growth in [13] is 72.3%; in [14], 72%; in test [15], 48.4%; in [16], 53.6%; in [17] it was 99.8%; in test [18], 70.4%.

On to `CCOC(=O)NCCCC(=O)NCCc1ccccc1`, for which the growth was 106% in test [1]; 110% in test [2]; 104% in test [3]; 118% in test [4]; 107% in test [5]; 108% in [6]. Besides, the growth was 106% in [7]; 108% in test [8]; 106% in test [9]; 104% in test [10]; 100% in [11]; 110% in [12]. Also, the growth in [13] is 109%; in test [14], 111%; in test [15], 97.8%; in test [16], 97.6%; in [17], 99.1%; in [18], 96.6%.

With `COC(=O)[C@@]12CC=C(C)[C@]3(C[C@H](c4ccoc4)OC3=O)[C@H]1C=C[C@@H](O)[C@@]2(O)C(=O)OC`, the growth in test [1] was 89.2%; in [2], 120%; in test [3] it was 96.4%; in test [4] it was 103%; in test [5], 110%; in test [6], 99.9%. Besides, the growth is 92.4% in test [7]; 105% in [8]; 111% in [9]; 102% in test [10]; 110% in test [11]; 110% in test [12]. For the same compound, the growth is 102% in [13]; 113% in test [14]; 101% in test [15]; 97.7% in test [16]; 101% in [17]; 103% in test [18].

`COC1C(O)CC(OC2CC(OC3CC(O[C@@H]4C(=O)c5c(cc6cc(OC7CC(OC8CC(O)C(O)C(C)O8)C(O)C(C)O7)c(C)c(O)c6c5O)CC4[C@H](OC)C(=O)O)OC(C)C3O)OC(C)C2O)OC1C` (stereo partly drawn): the growth in [1] was 18%; in test [2] it was 19%; in [3], 15.6%; in test [4], 29.3%; in test [5], 44.8%; in test [6] it was 35.1%. Besides, the growth was 23.7% in test [7]; 18% in test [8]; 23.5% in [9]; 63% in test [10]; 25.5% in [11]; 21.4% in test [12]. For the same compound, the growth is 28.8% in [13]; 32% in test [14]; 10.1% in test [15]; 15.4% in test [16]; 38.6% in test [17]; 22.9% in [18].

Consider `O=C(OCc1ccc2c(Cl)cc(Cl)c(O)c2n1)N1CCN(C(=O)c2cc3ccccc3[nH]2)CC1`, for which the growth was 25.3% in test [1]; 40.6% in test [2]; 23.8% in [3]; 41.3% in test [4]; 19.6% in [5]; 31.2% in test [6]. Besides, the growth in test [7] was 18.5%; in test [8], 30.6%; in [9], 43.5%; in test [10], 7.03% (active); in [11], 23.5%; in test [12], 50.6%. The growth is 39.1% in test [13]; 25.8% in test [14]; 25.3% in test [15]; 20.3% in test [16]; 55% in [17]; 20.7% in [18].

Take `O=[N+]([O-])c1ccccc1Sc1ccccc1[N+](=O)[O-]`: the growth is 104% in [1]; 95.4% in test [2]; 102% in [3]; 93.1% in test [4]; 95.9% in test [5]; 90.9% in test [6]. Further, the growth in [7] is 105%; in test [8], 92.4%; in [9], 95.8%; in test [10], 96.2%; in [11], 81.5%; in test [12], 100%. Moreover, the growth in [13] was 103%; in test [14] it was 110%; in test [15] it was 108%; in test [16], 94.9%; in test [17], 97.5%; in [18] it was 92.6%.

As for `COC(=O)c1ccc2cc(OC)c(OC)cc2c1`, the growth in test [1] was 91.5%; in test [2] it was 101%; in test [3], 104%; in [4], 101%; in test [5], 113%; in test [6] it was 118%. The growth in test [7] was 118%; in test [8] it was 112%; in test [9], 105%; in [10] it was 107%; in test [11] it was 96.1%; in test [12] it was 90.5%. The growth in [13] was 98.8%; in test [14], 99%; in test [15], 92.2%; in test [16], 95.6%; in test [17], 98.8%; in test [18] it was 108%.
